61 molecules from PubChem BioAssay AID431 (Sanford-Burnham Center for Chemical Genomics, 2006) can be followed below.

Hit rate of the full screen: of about 63,000 compounds, about 1,100 (1.7%) were called active.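 The calls were made as follows: active = compounds whose percent cytotoxicity in the single-dose primary screen, scaled between solvent and toxic-drug controls, exceeds 50; inactive = the rest.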 What follows is part of a selection rich in actives, with near analogues and random picks from the rest. Entries with a potency or affinity are not part of this list.

The assay can be described thus: cytotoxicity in KRAS-transformed pancreatic duct cells, primary screen, cell-based, fluorescence, HTS (AID 431).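 Also: 0% = DMSO solvent wells and 100% = doxorubicin-treated wells.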 The note with it: HPDE-C7K KRASV12 cells, Alamar Blue viability, 48 h; at 10 µM; stronger effect = higher value.
Regarding `C=CCNc1nc(-c2sc(NC(C)=O)nc2C)cs1`, the cytotoxicity is 33% (inactive).
The result for `NC(=O)c1ccc(N2CCCCC2)c(N2C(=O)C3C4C=CC(C4)C3C2=O)c1` (stereo unspecified) reads 2.5% (inactive).
The figure for `CCOc1ccc2[nH]c(O)c(NC(C)=O)c2c1` is -16.9% (inactive); for `CCCSc1nnc(NC(=O)Nc2ccc(F)cc2)s1` it is 75.2% (active); for `CCCNS(=O)(=O)c1ccc(CCC(=O)N2CCOCC2)cc1` it is 3.7% (inactive).
The result for `Cc1ccc(S(=O)(=O)N(C)Cc2nc(-c3ccncc3)no2)cc1` reads -0.7% (inactive); that for `CCC(=O)Oc1ccc(-c2nc(-c3cccnc3)no2)cc1`, -6.1% (inactive); that for `Oc1c(CN2CCCCC2)cc(COCc2ccccc2)c2cccnc12`, 2.2% (inactive).
With `CCN1CCN(c2ccc(NC(=O)c3cccc4ncccc34)cc2)CC1`, the cytotoxicity was -12.5% (inactive).
The result for `Nc1nc(NC(=O)c2ccco2)nn1-c1ccccc1` reads 4.5% (inactive).
The result for `Cc1c(C(=O)Nc2ccc(C(=O)O)cc2)cnn1C` reads 7.2% (inactive); that for `COC(=O)C(NC(C)=O)(Nc1ccc(Br)cc1)C(=O)OC`, 53.3% (active); that for `CCOc1ccc(/C(O)=C2\C(=O)C(=O)N(CCN(C)C)C2c2cc(OC)ccc2OC)cc1Cl` (stereo unspecified), -1.7% (inactive).
The result for `CCCCN(CC)S(=O)(=O)c1ccc(C(=O)Nc2nnc(COC)o2)cc1` reads 3.4% (inactive); that for `CCCCCc1cc(O)c2c(C)cc(=O)oc2c1`, 39.2% (inactive); that for `c1ccc2c(c1)[nH]c1c(N3CCC4(CC3)OCCO4)ncnc12`, 23.3% (inactive).
Consider `Cc1ccc(OCc2nc(-c3ccccn3)no2)c(Br)c1`, for which the cytotoxicity was 26.3% (inactive).
For `COCCn1c(SCC(=O)Nc2ccccc2)nc2c1c(=O)[nH]c(=O)n2C`, the cytotoxicity is -3.2% (inactive).
The figure for `CCCSC1=N/C(=C\C=C\c2ccco2)C(=O)S1` is 51.9% (active).
The result for `Clc1ccc(C2=Nn3c(nnc3-c3n[nH]c4c3CCC4)SC2)cc1` reads 25.9% (inactive); that for `CCOC(=O)C(C)Oc1cccc2c(=O)n(CC(=O)N3CCN(C(=O)OCC)CC3)ccc12` (stereo unspecified), -16.7% (inactive); that for `CCOc1cc(NC(=O)c2ccccn2)c(OCC)cc1NC(=O)CC(C)C`, 9.9% (inactive).
The result for `Cn1c(-c2ccc3c(c2)OCO3)cnc1NCc1ccccc1` reads -4.5% (inactive).
For the molecule `c1ccc(Nc2ccccc2Nc2ccccn2)nc1`, the cytotoxicity is -10.1% (inactive).
`Oc1ccc(-c2nc(-c3ccc(O)c(O)c3)cs2)cc1`: the cytotoxicity is 79.5% (active).
The result for `CCC(C)n1nccc1NC(=O)C(C)OC(=O)c1cc2ccccc2[nH]1` (stereo unspecified) reads 7% (inactive).
With `CCc1nc2sc3c(c2c(=O)n1N)CCC3`, the cytotoxicity was -6.1% (inactive).
The figure for `Cc1ccc(-n2ncc(C(=O)N3CCc4ccccc4C3)c2NC(=O)c2ccco2)cc1C` is 80.3% (active).
The result for `Cc1ccc(NC(=O)CSc2nnc(COc3ccc(C#N)cc3)n2-c2ccccc2)cc1C` reads -3.3% (inactive); that for `O=C(NCCCc1ccccc1)c1ccccc1O`, -6.1% (inactive); that for `O=C(CN1C(=O)c2ccccc2C1=O)Nc1cccnc1`, 10.7% (inactive).
The figure for `Nc1c(C(=O)NCCN2CCOCC2)c2nc3ccccc3nc2n1-c1ccccc1` is -0.8% (inactive); for `Cc1cc(N2CCC(C(=O)Nc3ccc(F)cc3)CC2)nc(-c2ccccc2)n1` it is -0.7% (inactive); for `CC1CC(=O)N(CC(=O)N2CCCC2)c2ccccc2S1` (stereo unspecified) it is -21% (inactive).
For `CCOC(=O)c1oc2c(C)c(O)ccc2c(=O)c1-c1nncn1-c1ccccc1`, the cytotoxicity was -6.3% (inactive).
Regarding `COc1cccc(C2=CC(c3ccc(N(C)C)cc3)n3ncnc3N2)c1` (stereo unspecified), the cytotoxicity was -1.1% (inactive).
The result for `Cc1cc2cc(CN(Cc3ccc4c(c3)OCO4)C(=O)c3ccco3)c(=O)[nH]c2cc1C` reads 22.5% (inactive); that for `Cn1cc(/C=N/n2cnc3sc4c(c3c2=O)CCCC4)c2ccccc21`, 7.8% (inactive); that for `COCCn1c(=S)[nH]c2cc(C(=O)N3CCN(c4ccccc4OC)CC3)ccc2c1=O`, 6.7% (inactive).
The result for `COc1ccccc1/C=c1\sc2nc(-c3ccncc3)nn2c1=O` reads -13.5% (inactive).
The result for `O=C(O)CCn1[nH]c(=O)ccc1=O` reads -18.2% (inactive); that for `CCCn1c(NCc2ccco2)nc2ccccc21`, -3.7% (inactive).
As for `Cc1ccc(S(=O)(=O)c2cc3c(=O)n4ccccc4nc3n(Cc3ccco3)c2=N)cc1`, the cytotoxicity was 30.2% (inactive).
The result for `C=CCn1c(=O)c(C(=O)Nc2nnc(C)s2)c(O)c2ccccc21` reads 9.1% (inactive); that for `COc1ccccc1NS(=O)(=O)c1ccc(NC(C)=O)cc1`, 1.6% (inactive).
Turning to `COc1ccc2nc3sc(C(=O)NCc4cccs4)c(N)c3cc2c1`, the cytotoxicity was 5.5% (inactive).
The figure for `COc1ccc2c(c1)-c1nc(NC(=O)c3cccs3)sc1CC2` is 80.1% (active); for `COC(=O)C1CCN(Cc2cc(=O)oc3cc(OC)ccc23)CC1` it is -31.4% (inactive).
The figure for `CCOC(=O)/C=C1\SCC(=O)N1Cc1nnc(-c2ccccc2Br)o1` is -23.5% (inactive); for `COc1ccc(CNC(=O)C2CCCN2S(=O)(=O)c2ccc(S(=O)(=O)N(C)C)cc2)cc1` (stereo unspecified) it is -14.8% (inactive).
Consider `Cn1c(=O)c2ccccc2n(Cc2ccccc2F)c1=O`, for which the cytotoxicity was 2.5% (inactive).
The figure for `Cc1nnc(SCC(=O)Nc2nsc(-c3ccccc3)n2)s1` is 11.4% (inactive); for `O=C1c2ccccc2-c2onc3ccc(NCCCn4ccnc4)c1c23` it is 27.5% (inactive).
The result for `C=CCn1c(N)c(C(=O)OC(C)(C)C)c2nc3ccccc3nc21` reads 62.9% (active).
The result for `COCCOC(=O)c1[nH]c2c(c1C)C(=O)CC(c1ccc(N(C)C)cc1)C2` (stereo unspecified) reads -10.1% (inactive); that for `O=C(CCN1CCN(c2ccccc2F)CC1)Nc1ccccc1F`, -5.4% (inactive).
On to `CC(C)(C)C1CCc2nc(NC(=O)Cc3cn4ccsc4n3)sc2C1` (stereo unspecified), for which the cytotoxicity is 52.5% (active).
Regarding `CCc1nnc(NC(=O)CSc2nnc(-c3ccccc3O)n2-c2ccc(C)cc2C)s1`, the cytotoxicity was 61.3% (active).
The figure for `O=S(=O)(Nc1ccc(-c2cn3ccsc3n2)cc1)c1ccc2c(c1)OCCO2` is 53.9% (active); for `COc1ccc(CN(C(=O)CSc2nnc(-c3ccccc3F)o2)c2ccc(F)cc2)cc1` it is 16.8% (inactive).
The figure for `O=C(CSc1nc2ccccc2s1)NC(=O)NCc1ccco1` is 87.6% (active).
